One assay concerns NHEM-hTERT. Briefly: cell viability relative to DMSO control (fraction of DMSO control); higher = less cytotoxic, active = 0.5 or less. As to conditions: 1 µM; 120 h. An outline of the steps:
(§1)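 Luminescence from ATPlite 1step was read after 120 h in 384-well plates carrying 315 approved anti-cancer drugs (TargetMol), acoustically pre-spotted to give 1 µM in duplicate. Cells were seeded in 40 µl per well: 2500/well NHEM-hTERT immortalized melanocytes and 1500/well patient-derived Mel-DCC-11 and Mel-DCC-11-R, its resistant subline, which was assayed alone and with 8 µM of its selecting drug. Viability was normalised to vehicle-treated controls and averaged across duplicate wells.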

Another assay has as its system Mel-DCC-11-R. Briefly: cell viability relative to DMSO control (fraction of DMSO control); higher = less cytotoxic, active = 0.8 or less. Particulars: 1 µM, 120 h. An outline of the steps: as §1

This is an account of results in the supplement of paper PMC12808144.

Unmarked numbers belong to inactive results.

With `CNNCc1ccc(C(=O)NC(C)C)cc1.Cl` [Procarbazine hydrochloride], the cell viability in the assay on NHEM-hTERT is 1.13; in the assay on Mel-DCC-11-R (vemurafenib co-treatment 0 µM) it was 1.04; with Mel-DCC-11-R (vemurafenib co-treatment 8 µM) it was 1.25.
`CNC(=O)c1ccc(N2C(=S)N(c3cnc(C#N)c(C(F)(F)F)c3)C(=O)C23CCC3)cc1F` [Apalutamide]: the cell viability in the assay on NHEM-hTERT is 1.01; in the assay with Mel-DCC-11-R (vemurafenib co-treatment 0 µM) it was 0.958; in the assay with Mel-DCC-11-R (vemurafenib co-treatment 8 µM), 1.1.
As to `NC(=O)NO` [Hydroxyurea], the cell viability was 1.1 with NHEM-hTERT, 1.09 in the assay on Mel-DCC-11-R (vemurafenib co-treatment 0 µM) and 0.655 (active) in the assay with Mel-DCC-11-R (vemurafenib co-treatment 8 µM).
The like results for `CC(=O)O[C@]1(C(C)=O)CC[C@H]2[C@@H]3CCC4=CC(=O)CCC4=C3[C@@H](c3ccc(N(C)C)cc3)C[C@@]21C` [Ulipristal acetate] were, in that order, 0.967, 1.13 and 1.04.
Regarding `CCS(=O)(=O)N1CC(CC#N)(n2cc(-c3ncnc4[nH]ccc34)cn2)C1` [Baricitinib], the cell viability in the assay with NHEM-hTERT is 1.07; with Mel-DCC-11-R (vemurafenib co-treatment 0 µM), 1; in the assay with Mel-DCC-11-R (vemurafenib co-treatment 8 µM) it was 1.22.
